About 3,200 (25%) of roughly 13,000 compounds showed an effect of 50% or more. The list shows a part of the results.
The compounds below were run on P. falciparum stage V gametocytes. Conditions: 48 h, 5 µM; inhibitor.
Design: BacTiter-Glo ATP luminescence viability of purified stage V gametocytes in 384-well plates, per cent inhibition versus DMSO

Row | SMILES | % Inhibition [%]
1 | CC(C)CC(=O)Nc1cc(=O)[nH]c2nc(-c3ccccc3)nn12 [TCMDC-125475] | 3.79
2 | CN(c1ccnc(Nc2ccc(CS(C)(=O)=O)cc2)n1)C1CCN(Cc2ccccc2)CC1 [TCMDC-134396] | -3.005
3 | Cn1cnc(CCNC(=O)c2ccc(-c3cccc(-c4nc5ccccc5[nH]4)c3)cc2)c1 [TCMDC-132495] | -19.92
4 | C/C=C/C=C/C1=NCCc2cc(OCCC)ccc21 [TCMDC-137442] | 112.8
5 | COc1cc(-c2cc3cc(Cl)c(Cl)cc3[nH]2)ccc1C(=O)NC1CCN(Cc2ccccc2)CC1 [TCMDC-141288] | -32.17
6 | O=C(Cn1c(CCc2cccc(F)c2F)cc(=O)c2cccnc21)N(CCN1CCCC1)Cc1ccc(-c2ccc(C(F)(F)F)cc2)cc1 [TCMDC-141463] | 53.17
7 | COc1cc2c(cc1C=CC(=O)N1CCN(Cc3nc4sc(C)c(C)c4c(=O)[nH]3)CC1)OC(C)C2 (stereo not shown) [TCMDC-132412] | -4.453
8 | COC(=O)CCCOc1cc(Cc2cnc(N)nc2N)cc(OC)c1OC [TCMDC-137557] | 8.428
9 | Cn1c(=O)c2cc(C(=O)NCCCN3CCCCCC3)sc2c2ccccc21 [TCMDC-123889] | 59.14
10 | O=C(Nc1ccc2c(c1)CCC2)N[C@H]1CCN(CCCCCNC(=O)C2CC2c2ccc(Cl)c(Cl)c2)C1 (stereo partly shown) [TCMDC-136264] | 5.581
11 | CC(C)NC[C@@H](O)[C@H](Cc1ccccc1)NC(=O)c1cc2c3c(c1)c(C(C)C)cn3CCS(=O)(=O)N2C [TCMDC-135532] | 49.45
12 | COc1ccc(C(=O)Nc2ccc3nc(N4CCCCC4)cc(C)c3c2)cc1OC [TCMDC-124422] | 4.122
13 | O=C(/C=C/c1ccccc1Cl)NC1CCC(CN2CCC(c3c[nH]c4ccncc34)CC2)CC1 (stereo not shown) [TCMDC-140110] | 79.76
14 | Cc1cc(N2CCC(NS(=O)(=O)c3ccccc3)CC2)nc(Nc2cccc(C#N)c2)n1 [TCMDC-134213] | 22.13
15 | COc1ccccc1Nc1nc(C)cc(NCc2ccc(-c3c(C)noc3C)cc2)n1 [TCMDC-133453] | 12.57
16 | COc1ccc2nccc(NC(=O)C3CCC(NCc4ccc5c(c4)NC(=O)CS5)CC3)c2c1 (stereo not drawn) [TCMDC-141228] | 28.37
17 | COc1ccc(NC(=O)[C@H](Cc2ccccc2)Nc2cc(C)nc(NCCN3CCCC3)n2)cc1 [TCMDC-134924] | 85.56
18 | Cc1cc(Nc2ccncc2)n2nc(C)c(-c3ccc(Cl)cc3)c2n1 [TCMDC-124478] | 102.4
19 | CCC(CC)(Cc1ccccc1)NC(=O)[C@H](CC(C)C)Nc1ccc(C#N)c2ccccc12 [TCMDC-136625] | -7.489
20 | O=C(Nc1ccc(-c2ccc(-c3nc4ccccc4[nH]3)cc2)cc1)Nc1ccc(Cl)c(Cl)c1 [TCMDC-133279] | -60.39
21 | COc1ccc(CCNc2ccnc3cc(Cl)ccc23)cc1OC [TCMDC-138550] | -32.91
22 | O=C(c1cc(C(=O)Nc2ccc(F)cc2)c(=O)n(-c2ccc(F)cc2)c1)c1cc(Cl)ccc1O [TCMDC-123626] | 8.881
23 | O=c1cc(NCCCNCc2cc3ccc(Br)cc3s2)[nH]c2ccccc12 [TCMDC-140332] | -45.39
24 | O=C1COC2(CN1CC1CCN(Cc3ccc(O)c(Cl)c3)C1)c1ccccc1-c1ccccc12 (stereo not shown) [TCMDC-136343] | -1.738

Row | SMILES | % Inhibition [%]
25 | O=C(Nc1ccc(OC2CCN(Cc3ccccc3)CC2)c(Cl)c1)c1ccco1 [TCMDC-133966] | 63.08
26 | CN(C)CCCN(C)C(=O)c1cc2cc(-c3ccccc3)ccc2n1S(=O)(=O)c1ccccc1 [TCMDC-139127] | 25.92
27 | Oc1ccc2[nH]c(-c3cccc(F)c3)nc2c1CN1CCCC1 [TCMDC-136531] | -40.99
28 | CN(C)c1cccc2c1nc(-c1ccco1)n2CC1CCCN1 (stereo not drawn) [TCMDC-133408] | -1.299
29 | CN(CC(=O)Nc1ccc(F)cc1)C(=O)c1ccc(-c2ccc(F)cc2)o1 [TCMDC-125342] | 61.72
30 | COc1ccc2c(NN=Cc3cccc(C)n3)ccnc2c1 [TCMDC-142031] | -34.06
31 | Oc1ccc(Cl)cc1-c1cc(C(F)(F)F)nc(-c2ccccc2)n1 [TCMDC-123665] | 32.7
32 | CCOc1ccc(OCC(=O)Nc2nc(-c3ccc(OC)cc3)c(C)s2)cc1 [TCMDC-124322] | 37.56
33 | CN1CCN(CCCN(Cc2csc(-c3ccc(CNCc4ccccc4)cc3)n2)C(=O)Nc2cc(Cl)cc(Cl)c2)CC1 [TCMDC-141795] | 32.67
34 | Cc1ccc(-c2nc(Nc3ccncc3)c3ccccc3n2)s1 [TCMDC-134482] | 16.52
35 | COc1cc2cc(Cc3cnc(N)nc3N)ccc2c(OC)c1OC [TCMDC-138023] | -6.286
36 | COc1ccc(CNCc2ccc(-c3ccc(-c4nc5cccc(C)c5[nH]4)s3)cc2)cc1.O=C(O)C(F)(F)F [TCMDC-132727] | 15.75
37 | CN1CCCC(CN2CCN(Cc3ccc(-c4cccc(-c5nc6ccccc6[nH]5)c4)cc3)CC2)C1 (stereo not shown) [TCMDC-133916] | 44.74
38 | CC(=O)N1CCC(C(=O)Nc2ccc(-c3cccc(-c4nc5c(C)cccc5[nH]4)c3)cc2)CC1 [TCMDC-132167] | -9.717
39 | COc1ccc(-c2nc(NC(=O)CSc3ccccc3)sc2C)cc1 [TCMDC-123814] | 23.99
40 | O=C(CCc1cnc[nH]1)Nc1cccc(-c2ccc(-c3nc4ccccc4[nH]3)cc2)c1 [TCMDC-132155] | 31.89
41 | CC(C)(C)C(=O)Nc1ccc(C(=O)Nc2cccc(-c3nc4ccccc4[nH]3)c2)cc1 [TCMDC-123720] | -0.3051
42 | COc1cc(C(=O)Nc2cccc(-c3nc4ccccc4[nH]3)c2)ccc1OC(C)=O [TCMDC-123603] | -70.82
43 | COC(=O)c1cccc(NC(=O)NCCNc2ccnc(Nc3ccc(F)cc3)n2)c1 [TCMDC-133642] | 41.44
44 | COc1ccc(CNCc2cccc(-c3ccc(-c4nc5ccccc5[nH]4)s3)c2)cc1.O=C(O)C(F)(F)F [TCMDC-132733] | 7.28
45 | N#Cc1ccc(-c2ccc(C(=O)NCCCCN3CCC(c4ccc5c(c4OCC(N)=O)CCCC5)CC3)nc2)cc1 [TCMDC-135212] | 23.96
46 | CNCCNCc1ccc(-c2ccc(-c3nc4ccc(C(F)(F)F)cc4[nH]3)s2)cc1 [TCMDC-132838] | 66.7
47 | O=S(=O)(ON=C1CCc2ccccc21)c1ccc(Cl)cc1 [TCMDC-125427] | 20.26
48 | COc1ccc2nccc([C@@H](O)CN3CCC(NC(=O)c4ccc5cc[nH]c5c4)CC3)c2c1 [TCMDC-140743] | -6.563

Row | SMILES | % Inhibition [%]
49 | NC(N)=NCC=C(c1ccccc1)c1ccccc1 [TCMDC-137566] | 51.32
50 | CC1Cc2ccccc2N1S(=O)(=O)c1cc(OCC(F)(F)F)ccc1OCC(F)(F)F (stereo not shown) [TCMDC-124044] | -9.787
51 | CCCCCCOc1ccc(C(=O)N[C@H]2CCN(CCCCCNC(=O)/C=C/c3ccc(Cl)c(Cl)c3)C2)cc1 [TCMDC-139564] | 40.4
52 | COc1ccc2nccc([C@@H](O)CN3CCC(NCc4cc5ccccc5s4)CC3)c2c1 [TCMDC-140684] | 1.924
53 | O=C(Nc1cccc(-c2csc(-c3nc4ccccc4[nH]3)c2)c1)c1cccnc1 [TCMDC-132403] | 77.71
54 | COc1ccc(S(=O)(=O)NCCCC2CCN(CCCCCNC(=O)C=Cc3ccc(Cl)c(Cl)c3)CC2)cc1 [TCMDC-139587] | 105.9
55 | CC(C)=CCc1c(-c2ccc(O)cc2O)oc2c3c(cc(O)c2c1=O)OC(C)(C)C=C3 [TCMDC-124149] | 26.1
56 | O=C(Nc1ccc2c(c1)OCO2)c1cc(-c2cccnc2)nc2ccc(Cl)cc12 [TCMDC-125213] | -64.78
57 | O=C(Nc1cccc(-c2ccc(-c3nc4ccc(F)cc4[nH]3)cc2)c1)c1csnn1 [TCMDC-136900] | -0.6993
58 | COc1cc2nc(N3CCC(CNC(=O)c4ccc(C(C)=O)cc4)CC3)nc(N)c2cc1OC.O=C(O)C(F)(F)F [TCMDC-138210] | 69.3
59 | Nc1nccc2ccc(-c3ccc4nccn4c3)cc12 [TCMDC-133425] | 49.74
60 | CCOc1cc(C)ccc1N1CCN(CCCCNC(=O)c2ccc(NC(=O)c3ccc(Cl)cc3)cc2)CC1 [TCMDC-138523] | 2.314
61 | CCCCCCCCn1c2c(c(=N)c3c1CCC3)CCC2 [TCMDC-125309] | 92.39
62 | Cc1cccc2[nH]c(-c3ccc(-c4ccc(CN5CCN(CCN6CCOCC6)CC5)cc4)s3)nc12 [TCMDC-133930] | 30.2
63 | COc1cc(CN2CCN(c3ccnc(N(C)C4CCN(C)CC4)n3)CC2)cc(Cl)c1O [TCMDC-125096] | -14.35
64 | O=C(Nc1ccccc1)OCCOc1ccc(CC2SC(=O)NC2=O)cc1 (stereo not drawn) [TCMDC-131642] | 13.3
65 | Cc1cccc2nc(-c3ccc(-c4cccc(C(=O)NCCc5cn(C)cn5)c4)s3)[nH]c12 [TCMDC-132498] | -19.19
66 | N#Cc1ccc(-c2ccc(C(=O)NCCCCN3CCC(c4cc(Br)c5c(c4O)CCCC5)CC3)cc2)cc1 [TCMDC-135238] | -99.04
67 | COc1cc(C)nc2ccc(NC(=O)Nc3ccc([N+](=O)[O-])cc3C)cc12 [TCMDC-139395] | -13.54
68 | O=C(NCCCCN1CCC(c2ccc3c(c2OCc2ccncc2)CCCC3)CC1)c1ccc(-c2ccc(C(F)(F)F)cc2)cc1 [TCMDC-138733] | 60.19
69 | O=[N+]([O-])c1ccc(Nc2nc(NCc3ccccc3)nc(N/N=C/c3ccccc3[N+](=O)[O-])n2)cc1 [TCMDC-124208] | 9.563
70 | CC(NC(C)(C)C)C(O)c1ccc(Cl)c(C(F)(F)F)c1 (stereo not drawn) [TCMDC-137910] | -2.927

— PMC4552634, “A New Set of Chemical Starting Points with Plasmodium falciparum Transmission-Blocking Potential for Antimalarial Drug Discovery” (PLoS ONE, 2015)
